Drawing on the supplement of paper PMC8047044, this text covers neurite formation score for 39 compounds.

Structures can show the parent of a compound that is named as a salt.

One test deals with Neuro-2a. Put plainly: neurite formation score, plate-normalized to DMSO control mean 5.04 (score (0-8 scale)); higher = more or longer neurites. The conditions noted are these: 1 µM. The procedure: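 Neuro-2a mouse neuroblastoma cells in PLL-coated 96-well plates were pre-treated for 1 h in DMEM(+) with each kinase inhibitor at 1 µM, then switched to serum-free DMEM(-) with inhibitor to induce neurite outgrowth and fixed about 2-3 h later. Three blinded observers scored neurite formation from 0 (no neurites) to 8 (long neurites on almost all cells).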
Compound `CC(C)(CCCCCC(O)CCCCCC(C)(C)C(=O)O)C(=O)O` displayed a neurite formation score of 0.138.
`Clc1ccc(Nc2nnc(Cc3ccncc3)c3ccccc23)cc1` [Vatalanib] registered a neurite formation score of 4.69.
Take `CCN(CCCOc1ccc2c(Nc3cc(CC(=O)Nc4cccc(F)c4)[nH]n3)ncnc2c1)CCOP(=O)(O)O`: the neurite formation score was found to be 4.91.
The compound `COc1cccc(-c2cc(=O)c3ccccc3o2)c1N` yielded a neurite formation score of 3.57.
The same measure, in the same setting: the same measure for `O=c1cc(CN2CCOCC2)occ1OCCCCCSc1ccnc2cc(C(F)(F)F)ccc12`: 4.21; for `CC(C)Oc1ccc(-c2cnc3c(-c4ccnc5ccccc45)cnn3c2)cc1`: 4.88.
Same read-out and setting: the same measure for `O=c1cc(N2CCOCC2)oc2c1ccc1ccccc12`: 4.8.
In the case of `Cc1[nH]nc2ccc(-c3cncc(OC[C@@H](N)Cc4ccccc4)c3)cc12`, the neurite formation score amounted to 4.63.
On the same count and under the same terms, the same measure for `CCOC(=O)c1cnc2ccc(-c3cncc(NS(=O)(=O)c4ccccc4)c3)cn12`: -0.457; for `CO[C@H]1C[C@@H]2CC[C@@H](C)[C@@](O)(O2)C(=O)C(=O)N2CCCC[C@H]2C(=O)O[C@H]([C@H](C)C[C@@H]2CC[C@@H](O)[C@H](OC)C2)CC(=O)[C@H](C)/C=C(\C)[C@@H](O)[C@@H](OC)C(=O)[C@H](C)C[C@H](C)/C=C/C=C/C=C/1C` [Rapamycin (Sirolimus)]: 4.57.
The same measure, in the same setting: the same measure for `N#C/C(=C(/N)Sc1ccc(N)cc1)c1ccccc1C(F)(F)F`: 3.91.
Compound `O=C(/C=C/c1ccc2ccccc2n1)c1ccncc1` returned a neurite formation score of 5.21.
In turn, `Cc1ccccc1-n1c(Cn2nc(-c3cccc(O)c3)c3c(N)ncnc32)nc2cccc(C)c2c1=O` came in with a neurite formation score of 4.88.
The compound `Cn1cc(-c2ccc3ncc(Cc4ccc5ncccc5c4)n3n2)cn1` registered a neurite formation score of 4.63.
`CNC(=O)c1cc(Oc2ccc(NC(=O)Nc3ccc(Cl)c(C(F)(F)F)c3)cc2)ccn1` [Sorafenib] yielded a neurite formation score of 4.24.
Consider `CC(C)(C)Cn1c(N)nc2ccc(-c3[nH]c(C(C)(C)C)nc3-c3ccc(F)cc3)nc21`, for which the neurite formation score amounted to 4.57.
On to `Cc1ccc(NC(=O)c2ccc(CN3CCN(C)CC3)cc2)cc1Nc1nc(-c2cccnc2)cs1` [Masitinib (AB1010)], for which the neurite formation score amounted to 4.24.
On to `Cc1ccc(Nc2nccc(N(C)c3ccc4c(C)n(C)nc4c3)n2)cc1S(N)(=O)=O`, for which the neurite formation score was 3.91.
`O=c1sn(-c2cccc3ccccc23)c(=O)n1Cc1ccccc1` [Tideglusib] returned a neurite formation score of 4.21.
For the compound `COc1ccccc1-c1cc(Nc2cccc(CS(N)(=O)=O)c2)ncn1`, the neurite formation score is 4.54.
Same read-out and setting: as for `O=C(Nc1ccccc1C(=O)NC1CCCCNC1=O)c1cc2ccccc2s1` (stereo not drawn), the figure is 3.54; as for `Cc1cc(C)c(/C=C2\C(=O)Nc3ccccc32)[nH]1` [Semaxanib (SU5416)], 4.54; as for `CCCCOc1c(C(=O)c2c(F)cc(C)cc2F)c[nH]c2nncc1-2`, 5.29.
Compound `O=c1c(O)c(-c2ccc(O)c(O)c2)oc2cc(O)cc(O)c12` [Quercetin] showed a neurite formation score of 4.54.
Still for that read-out and setting: the same measure for `C=CC(=O)Nc1ccc(CN2C(=O)N(c3cc(OC)cc(OC)c3)Cc3cnc(Nc4ccc(N5CCN(C)CC5)cc4)nc32)cc1`: 4.63; for `C=CC(=O)N1CCC(Oc2cc3c(Nc4ccc(Cl)c(Cl)c4F)ncnc3cc2OC)CC1` [Poziotinib]: 4.14; for `CC[C@@H]1C(=O)N(C)c2cnc(Nc3ccc(C(=O)N[C@H]4CC[C@H](N5CCN(CC6CC6)CC5)CC4)cc3OC)nc2N1C(C)C` [BI6727 (Volasertib)]: 5.29.
On the same count and under the same terms, as for `CN(C)C/C=C/C(=O)Nc1cc2c(Nc3ccc(F)c(Cl)c3)ncnc2cc1O[C@H]1CCOC1` [Afatinib dimaleate], the figure is 4.91; as for `COc1ncc(-c2ccc3nccc(-c4ccnnc4)c3c2)cc1NS(=O)(=O)c1ccc(F)cc1F`, 2.63; as for `CN(C)Cc1cccc(N=C(c2ccccc2)c2c(O)[nH]c3cc(C(=O)N(C)C)ccc23)c1`, 4.9.
Consider `NC(=O)Nc1sc(-c2ccc(F)cc2)cc1C(N)=O`, for which the neurite formation score worked out at 4.36.
`O=C(/C=C/c1ccc(O)c(O)c1)c1ccc(O)cc1O` [Butein] showed a neurite formation score of 5.24.
Take `COc1cc2ncnc(Nc3cccc(Cl)c3F)c2cc1OC(=O)N1CCN(C)C[C@H]1C`: the neurite formation score was found to be 4.54.
Take `O=C(c1ccc(/C=C/c2n[nH]c3ccccc23)cc1)N1CCNCC1`: the neurite formation score worked out at 6.02.
Still for that read-out and setting: the same measure for `Cc1nc(Nc2n[nH]c3c2CN(C(=O)N[C@H](CN(C)C)c2ccccc2)C3(C)C)c2sccc2n1`: 4.02.
On the same count and under the same terms, the same measure for `Brc1c(Br)c(Br)c2n[nH]nc2c1Br`: 5.47; for `C=CCc1ccc(O)c(-c2ccc(O)c(CC=C)c2)c1` [Honokiol]: 4.47; for `N#CCNC(=O)c1ccc(-c2ccnc(Nc3ccc(N4CCOCC4)cc3)n2)cc1` [CYT387 sulfate salt]: 4.69.
`Cn1c(Nc2ccc(C(F)(F)F)cc2)nc2cc(Oc3ccnc(-c4ncc(C(F)(F)F)[nH]4)c3)ccc21` returned a neurite formation score of 4.24.

The test system of a further test is Neuro-2a. Described as above. The conditions noted are these: 0.1 µM. The procedure: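 Neuro-2a mouse neuroblastoma cells in PLL-coated 96-well plates were pre-treated for 1 h in DMEM(+) with each kinase inhibitor at 0.1 µM, then switched to serum-free DMEM(-) with inhibitor to induce neurite outgrowth and fixed about 2-3 h later. Three blinded observers scored neurite formation from 0 (no neurites) to 8 (long neurites on almost all cells).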
In turn, `CC(C)(CCCCCC(O)CCCCCC(C)(C)C(=O)O)C(=O)O` gave a neurite formation score of 0.0903.
Same read-out and setting: as for `Clc1ccc(Nc2nnc(Cc3ccncc3)c3ccccc23)cc1` [Vatalanib], the figure is 4.92.
As for `CCN(CCCOc1ccc2c(Nc3cc(CC(=O)Nc4cccc(F)c4)[nH]n3)ncnc2c1)CCOP(=O)(O)O`, the neurite formation score was 4.71.
In turn, `COc1cccc(-c2cc(=O)c3ccccc3o2)c1N` showed a neurite formation score of 5.04.
The same measure, in the same setting: the same measure for `O=c1cc(CN2CCOCC2)occ1OCCCCCSc1ccnc2cc(C(F)(F)F)ccc12`: 5.75.
Still for that read-out and setting: the same measure for `CC(C)Oc1ccc(-c2cnc3c(-c4ccnc5ccccc45)cnn3c2)cc1`: 4.08.
The same measure, in the same setting: as for `O=c1cc(N2CCOCC2)oc2c1ccc1ccccc12`, the figure is 4.42; as for `Cc1[nH]nc2ccc(-c3cncc(OC[C@@H](N)Cc4ccccc4)c3)cc12`, 4.25.
Turning to `CCOC(=O)c1cnc2ccc(-c3cncc(NS(=O)(=O)c4ccccc4)c3)cn12`, the neurite formation score was found to be 0.0843.
Still for that read-out and setting: as for `CO[C@H]1C[C@@H]2CC[C@@H](C)[C@@](O)(O2)C(=O)C(=O)N2CCCC[C@H]2C(=O)O[C@H]([C@H](C)C[C@@H]2CC[C@@H](O)[C@H](OC)C2)CC(=O)[C@H](C)/C=C(\C)[C@@H](O)[C@@H](OC)C(=O)[C@H](C)C[C@H](C)/C=C/C=C/C=C/1C` [Rapamycin (Sirolimus)], the figure is 5.54.
`N#C/C(=C(/N)Sc1ccc(N)cc1)c1ccccc1C(F)(F)F` came in with a neurite formation score of 4.71.
Take `O=C(/C=C/c1ccc2ccccc2n1)c1ccncc1`: the neurite formation score stood at 3.08.
On to `Cc1ccccc1-n1c(Cn2nc(-c3cccc(O)c3)c3c(N)ncnc32)nc2cccc(C)c2c1=O`, for which the neurite formation score is 4.75.
On the same count and under the same terms, as for `Cn1cc(-c2ccc3ncc(Cc4ccc5ncccc5c4)n3n2)cn1`, the figure is 4.92; as for `CNC(=O)c1cc(Oc2ccc(NC(=O)Nc3ccc(Cl)c(C(F)(F)F)c3)cc2)ccn1` [Sorafenib], 4.71; as for `CC(C)(C)Cn1c(N)nc2ccc(-c3[nH]c(C(C)(C)C)nc3-c3ccc(F)cc3)nc21`, 5.54.
The compound `Cc1ccc(NC(=O)c2ccc(CN3CCN(C)CC3)cc2)cc1Nc1nc(-c2cccnc2)cs1` [Masitinib (AB1010)] gave a neurite formation score of 4.38.
On the same count and under the same terms, the same measure for `Cc1ccc(Nc2nccc(N(C)c3ccc4c(C)n(C)nc4c3)n2)cc1S(N)(=O)=O`: 3.71.
`O=c1sn(-c2cccc3ccccc23)c(=O)n1Cc1ccccc1` [Tideglusib] showed a neurite formation score of 5.08.
`COc1ccccc1-c1cc(Nc2cccc(CS(N)(=O)=O)c2)ncn1` came in with a neurite formation score of 4.42.
Compound `O=C(Nc1ccccc1C(=O)NC1CCCCNC1=O)c1cc2ccccc2s1` (stereo not drawn) had a neurite formation score of 3.75.
The same measure, in the same setting: the same measure for `Cc1cc(C)c(/C=C2\C(=O)Nc3ccccc32)[nH]1` [Semaxanib (SU5416)]: 5.42.
Still for that read-out and setting: as for `CCCCOc1c(C(=O)c2c(F)cc(C)cc2F)c[nH]c2nncc1-2`, the figure is 4.92; as for `O=c1c(O)c(-c2ccc(O)c(O)c2)oc2cc(O)cc(O)c12` [Quercetin], 5.08; as for `C=CC(=O)Nc1ccc(CN2C(=O)N(c3cc(OC)cc(OC)c3)Cc3cnc(Nc4ccc(N5CCN(C)CC5)cc4)nc32)cc1`, 4.25.
On the same count and under the same terms, the same measure for `C=CC(=O)N1CCC(Oc2cc3c(Nc4ccc(Cl)c(Cl)c4F)ncnc3cc2OC)CC1` [Poziotinib]: 3.76.
Turning to `CC[C@@H]1C(=O)N(C)c2cnc(Nc3ccc(C(=O)N[C@H]4CC[C@H](N5CCN(CC6CC6)CC5)CC4)cc3OC)nc2N1C(C)C` [BI6727 (Volasertib)], the neurite formation score amounted to 4.25.
Regarding `CN(C)C/C=C/C(=O)Nc1cc2c(Nc3ccc(F)c(Cl)c3)ncnc2cc1O[C@H]1CCOC1` [Afatinib dimaleate], the neurite formation score is 4.38.
Still for that read-out and setting: as for `COc1ncc(-c2ccc3nccc(-c4ccnnc4)c3c2)cc1NS(=O)(=O)c1ccc(F)cc1F`, the figure is 4.92; as for `CN(C)Cc1cccc(N=C(c2ccccc2)c2c(O)[nH]c3cc(C(=O)N(C)C)ccc23)c1`, 5.54; as for `NC(=O)Nc1sc(-c2ccc(F)cc2)cc1C(N)=O`, 4.58.
Still for that read-out and setting: the same measure for `O=C(/C=C/c1ccc(O)c(O)c1)c1ccc(O)cc1O` [Butein]: 4.38.
Same read-out and setting: the same measure for `COc1cc2ncnc(Nc3cccc(Cl)c3F)c2cc1OC(=O)N1CCN(C)C[C@H]1C`: 4.75; for `O=C(c1ccc(/C=C/c2n[nH]c3ccccc23)cc1)N1CCNCC1`: 1.92; for `Cc1nc(Nc2n[nH]c3c2CN(C(=O)N[C@H](CN(C)C)c2ccccc2)C3(C)C)c2sccc2n1`: 4.92.
Turning to `Brc1c(Br)c(Br)c2n[nH]nc2c1Br`, the neurite formation score was found to be 5.09.
Same read-out and setting: the same measure for `C=CCc1ccc(O)c(-c2ccc(O)c(CC=C)c2)c1` [Honokiol]: 2.76; for `N#CCNC(=O)c1ccc(-c2ccnc(Nc3ccc(N4CCOCC4)cc3)n2)cc1` [CYT387 sulfate salt]: 4.92; for `Cn1c(Nc2ccc(C(F)(F)F)cc2)nc2cc(Oc3ccnc(-c4ncc(C(F)(F)F)[nH]4)c3)ccc21`: 4.88.
